# FBW7 activator = activators of human E3 ligase FBW7. Q969H0. hit rate 0.13% among 650,000. normalized activity (activation), % at 26.1 µM. AlphaScreen FBW7–phospho-cyclin E peptide binding, activator screen; in the data active = normalized activity above about 1.9%;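 also: purified mutant Fbw7 with reduced substrate affinity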
# TEAD-YAP inh = TEAD-YAP interaction inhibition | HEK-TIYL cells, TEAD-Gal4/YAP UAS-luciferase luminescence | hit rate 1.4% among 640,000 | inhibition, % at 9.12 µM; in the data active = inhibition above about 32%;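 also: 0% = median of test compound wells and 100% = reference inhibitor wells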
# GPR151 activ = activators of human GPR151; PathHunter beta-arrestin GPR151 cells, luminescence; activation, % at 11.2 µM; hit rate 1% among 650,000; in the data active = activation above about 4.9%;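 also: 0% = median of compound wells and 100% = cells with positive control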
# MITF inh = blocks human microphthalmia-associated transcription factor; hit rate 0.91% among 650,000; AlphaScreen MITF homodimerization, bead proximity signal; O75030; inhibition, % at 2.6 µM; in the data active = inhibition above about 50%;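 also: 0% = vehicle wells with protein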
# Target sequence (O75030 whole entry, looked up): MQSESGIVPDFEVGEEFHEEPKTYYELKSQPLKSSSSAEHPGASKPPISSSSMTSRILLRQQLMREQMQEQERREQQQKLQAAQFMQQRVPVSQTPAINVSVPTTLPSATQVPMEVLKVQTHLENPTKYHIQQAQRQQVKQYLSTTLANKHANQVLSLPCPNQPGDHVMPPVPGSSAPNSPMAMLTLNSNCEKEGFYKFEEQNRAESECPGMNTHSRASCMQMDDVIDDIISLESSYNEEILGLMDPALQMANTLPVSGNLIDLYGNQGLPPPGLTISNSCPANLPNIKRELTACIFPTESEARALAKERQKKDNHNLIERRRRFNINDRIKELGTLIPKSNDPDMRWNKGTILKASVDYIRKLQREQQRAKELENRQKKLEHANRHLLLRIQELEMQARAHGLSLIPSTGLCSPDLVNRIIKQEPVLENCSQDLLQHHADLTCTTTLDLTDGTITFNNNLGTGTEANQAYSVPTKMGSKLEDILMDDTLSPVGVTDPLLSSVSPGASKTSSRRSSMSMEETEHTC
# MITF inh conf = confirmation of human MITF inhibitors; shares compounds with MITF inh; hit rate 16% among 4,700; inhibition, % at 2.6 µM; AlphaScreen MITF homodimerization, biotin/His-MITF beads;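 active = inhibition above a cutoff derived from the DMSO control wells, cut at about 28% in these data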;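 also: 0% = MITF dimer wells with DMSO only; inhibitors lower the bead chemiluminescence by keeping MITF from dimerizing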
# AlphaScreen DR = optically interferes with AlphaScreen signal in dose response; shares compounds with MITF inh; AlphaScreen optical interference counterscreen, cell-free; IC50, µM; hit rate 6% among 480; AID 1259373; call rule not given here
# AlphaScreen intf2 = counter-screen: compounds optically interfering with AlphaScreen; hit rate 7.6% among 4,700; AID 1259376; LysRS AlphaScreen counterscreen, signal interference, triplicate; inhibition, % at 2.6 µM; shares compounds with MITF inh;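 active = inhibition above a cutoff derived from the DMSO control wells, cut at about 30% in these data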
# * marks the source's active call; other numbers are inactive results; x = not tested or not shown. Shown are actives, neighbours in structure and some others; about 3.5% of the full set was active somewhere.
SMILES,FBW7 activator,TEAD-YAP inh,GPR151 activ,MITF inh,MITF inh conf,AlphaScreen intf2,others
CCN(CC)CCCNC(=O)c1cc([N+](=O)[O-])ccc1Cl,0.0,-2.3,1.3,13.8,x,x,
COc1cccc(CN2CCN(C3CCCCCC3)CC2)c1,0.0,8.6,0.0,57.9*,6.1,-6.8,
CC(C)(C)C(=O)NCCNc1ccc(Cl)cc1[N+](=O)[O-],0.0,-1.3,3.5,86.9*,-3.8,-2.7,
Cc1ccc([N+](=O)[O-])cc1S(=O)(=O)Nc1ccc(Nc2ncccc2[N+](=O)[O-])cc1,-0.3,-8.1,1.2,96.9*,97.2*,-6.2,AlphaScreen DR=>6.64
CC(=O)c1ccc(OCCCCN2CCCC2)cc1,-0.2,-6.3,2.4,18.8,x,x,
CCc1ccc(OCC(=O)Nc2cccc(C)n2)c(Br)c1,0.1,-19.2,-1.0,1.9,x,x,
Cc1cccc(NC(=O)C2CCCN2C(=O)OCc2ccccc2)c1 (configuration not stated),-0.4,2.5,-0.9,-5.7,x,x,
COc1ccc(C(NC(=O)c2cccc(OC)c2)c2cc(Cl)c3cccnc3c2O)cc1 (configuration not stated),-0.1,0.6,-0.8,10.0,x,x,
O=C(c1ccncc1)N1CCN(Cc2ccc3c(c2)OCO3)CC1,0.8,-5.6,-0.9,86.6*,-0.6,1.2,
CC1(C)CC(=O)C2=C(C1)NC(=O)CC2c1ccc(C(C)(C)C)cc1 (configuration not stated),0.2,8.3,-0.4,69.9*,-5.4,-1.3,
CCOC(=O)C1=C(C)Nc2nnnn2C1c1ccc(OC)c(OC)c1 (configuration not stated),-0.1,0.4,-0.1,-2.4,x,x,
O=C(Nc1ccccc1NC(=O)c1cc2ccccc2o1)c1ccccn1,-0.1,-3.8,0.4,-3.2,x,x,
c1ccc(C2CCC(N3CCN(Cc4ccco4)CC3)CC2)cc1 (configuration not stated),-0.1,-9.0,0.0,66.6*,3.8,5.5,
O=C(CCCn1c(=O)c2cccn2c2ccccc21)NC1CCN(Cc2ccccc2)CC1,0.0,-3.6,-0.2,-5.9,x,x,
CCN(CC)CCN(C)Cc1cccc2ccccc12,-0.2,2.9,-0.8,66.2*,-11.1,2.2,
COc1cc(CN(C)CCN(C)C)cc(OC)c1O,-0.2,3.0,0.9,54.9*,-2.8,-4.1,
CCc1nnc(NC(=S)NC(=O)c2cccc([N+](=O)[O-])c2)s1,-0.1,0.1,-0.2,4.5,x,x,
CCC(C)C(=O)NCc1nnc2n1CCN(C/C=C/c1ccco1)CC2 (configuration not stated),0.0,7.1,1.4,59.6*,77.2*,-8.0,AlphaScreen DR=>6.48
COc1cccc(OC)c1C(=O)N=c1sc2cc(F)ccc2n1C,-0.1,9.0,1.8,11.5,x,x,
Cc1cc2ncn(Cc3noc(-c4ccco4)n3)c2cc1C,-0.3,-19.1,0.6,55.0*,33.2*,-4.6,AlphaScreen DR=>6.48
Oc1ccc(CN2CCOCC2)c2cccnc12,-0.4,67.1*,-0.4,90.8*,99.0*,99.2*,
CCOc1cc(CN2CCN(S(=O)(=O)c3ccccc3[N+](=O)[O-])CC2)ccc1OC,0.2,-9.6,1.9,65.9*,8.5,13.3,
COc1cccc(CN2CCC(C(=O)NC3CCCCCC3)CC2)c1,0.1,5.0,-0.1,65.1*,15.3,17.9,
COCCNCCCCOc1ccc(OCc2ccccc2)cc1,-0.2,-28.4,-1.1,65.9*,11.4,14.6,
CCN1CCN(CC(=O)N/N=C/c2ccc(N(C)C)cc2)CC1,0.0,1.6,1.4,51.8*,26.0,6.4,
SMILES,FBW7 activator,TEAD-YAP inh,GPR151 activ,MITF inh,MITF inh conf,AlphaScreen intf2,others
Cc1cccc(NC(=O)CNCc2cccnc2)c1C,0.0,-4.2,-0.3,83.2*,4.7,10.6,
CCC(C)NC(=O)CNC(=O)Cn1cnc2ccccc2c1=O (configuration not stated),-0.1,-7.2,3.9,2.7,x,x,
COc1cccc(CN2CCN(Cc3cc(OC)c(OC)cc3[N+](=O)[O-])CC2)c1,-0.1,6.9,-0.4,76.2*,10.7,19.6,
COc1cc(Nc2nc(NCc3nc4ccccc4[nH]3)c3ncn(-c4ccsc4)c3n2)cc(OC)c1OC,0.1,17.5,-1.2,3.3,x,x,
CNC(=O)CN1CCN(Cc2nc3ccc(OC)cc3[nH]2)CC1,-0.4,3.2,-0.2,79.6*,12.5,11.7,
O=C(NCCN1CCOCC1)C1CCN(Cc2ccc(Cl)c(Cl)c2)CC1,0.6,-1.9,-0.6,69.4*,-4.9,-1.0,
O=C(COC(=O)c1ccccc1I)c1ccc(F)cc1,0.0,-52.6,0.0,2.4,x,x,

# From PubChem BioAssay
